AmpC inh no detg – AmpC beta-lactamase inhibition without detergent. AmpC nitrocefin hydrolysis, absorbance 480 nm, 0.0001% Triton. Potency, µM (top dose mostly 57.1 µM), most hits filed as inhibitors. 0.52% of 330,000 active; also: nearly all actives have a fitted effect of over 20% in size
Target sequence (P00811 whole entry, looked up): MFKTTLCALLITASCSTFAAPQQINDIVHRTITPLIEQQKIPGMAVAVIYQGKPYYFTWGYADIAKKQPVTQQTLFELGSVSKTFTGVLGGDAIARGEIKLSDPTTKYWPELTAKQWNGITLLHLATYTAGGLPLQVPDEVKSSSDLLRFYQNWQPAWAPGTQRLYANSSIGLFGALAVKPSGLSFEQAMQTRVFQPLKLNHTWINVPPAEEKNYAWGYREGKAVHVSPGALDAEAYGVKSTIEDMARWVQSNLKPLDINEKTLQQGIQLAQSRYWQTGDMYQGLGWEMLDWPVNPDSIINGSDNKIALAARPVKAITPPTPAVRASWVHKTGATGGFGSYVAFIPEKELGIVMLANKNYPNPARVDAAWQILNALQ
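20 mM phosphate pH 7.0 + 0.01% (detergent screen) or 0.0001% Triton X-100; 5.3 nM AmpC reagent; cpd preinc 15 min RT; nitrocefin (800 uM stock) to start; A480 q20 s × 4 min; Activity was normalised to no-enzyme and no-compound control wells.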
Cycloheximide cs – counter-screen hit for Shiga toxin inhibitors, cycloheximide; cell reporter, cycloheximide protein synthesis inhibition counterscreen; max response, %; 12% of 300,000 active; in the data active = max response mostly above about 13%, no sharp cut-off; inactive = mostly below about 14%; also: read at 38.3 µM for the half of the compounds with a filed dose
SARS PLpro yeast – blocks SARS-CoV papain-like protease in a yeast assay; 0.19% of 330,000 active; S. cerevisiae expressing SARS-CoV PLpro, growth rescue; AID 485353; Potency, µM (top dose mostly 32.9 µM), usual class: activators; calls by dose curve; also: nearly all actives have a fitted effect of over 55% in size
AmpC inh detg – inhibitors of E. coli AmpC beta-lactamase with detergent. P00811. AmpC hydrolysis of nitrocefin, absorbance 480 nm, 0.01% Triton. Potency, µM (top dose mostly 114 µM), usual class: inhibitors. 0.041% of 370,000 active; also: nearly all actives have a fitted effect of over 25% in size
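20 mM phosphate pH 7.0 + 0.01% (detergent screen) or 0.0001% Triton X-100; 5.3 nM AmpC reagent; cpd preinc 15 min RT; nitrocefin (800 uM stock) to start; A480 q20 s × 4 min; Activity was normalised to no-enzyme and no-compound control wells.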
Shiga toxin inh – Shiga toxin inhibition; Vero cells, Shiga toxin protein synthesis inhibition reporter; inhibition, % at 38.7 µM; 9.2% of 290,000 active; AID 2315; in the data active = inhibition mostly above about 28%, no sharp cut-off; inactive = mostly below about 43%
AMA1-RON2 inh – disrupts binding of P. falciparum AMA1 to RON2 | AlphaScreen AMA1-biotinylated RON2 peptide binding | Potency, µM (highest dose often 58.2 µM), usual class: inhibitors | 0.2% of 360,000 active; also: nearly all actives have a fitted effect of over 45% in size
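AMA1 (3D7) with his tag at 25 nM final met compounds first, then biotinylated RON2 peptide at 25 nM; detection used donor plus acceptor beads, 10 µg/mL apiece, read by AlphaScreen after 30 min at room temperature.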
Hits are given with their value; n = inactive; u = inconclusive; x = no result shown; [ ] = another dose, or the depositor's remark. Only a selection was taken, and hits are over-represented in it overall. Unless noted, calls follow the shape of the dose curve; as a rule, active = well fitted curve in the direction sought with a large enough effect; inconclusive = small, poorly fitted or top-dose-only effect, or another doubt; inactive = no such curve, though single readings can be large; an effect the other way counts as inactive or inconclusive.

SMILES	AmpC inh no detg	Cycloheximide cs	SARS PLpro yeast	AmpC inh detg	Shiga toxin inh	AMA1-RON2 inh
COc1cc(C(=O)OCC(=O)c2cc(C)n(C)c2C)cc(OC)c1OC	n	n	n	n	n	n
Cc1cc(NC(=O)c2ccco2)ccc1NC(=O)c1ccco1	n	n	n	n	70.7	n
CSc1nsc(SCC(=O)Nc2nncs2)n1	n	n	n	n	n	n
O=C(Nc1ccc(C(=O)N2CCCC2)cc1)c1ccccc1F	n	36	n	u	66	n
Cc1cccc(NC(=O)CSc2nc3sc(C)cc3c(=O)n2C)c1	x	x	x	x	x	n
Cc1cc(NC(=O)CSc2nc3cc4c(cc3c(=O)n2CCc2ccccc2)OCO4)no1	n	9.4	n	n	n	n
O=C1c2ccccc2C(=O)C1c1ccccn1	n	30	n	n	n	n
COc1ccc(C2=NOC(CNC(=S)N3CCOCC3)C2)cc1 (stereo not given)	n	34.0	n	n	56.5	n
COc1ccc(C2SCC(=O)N2c2ccc(OC)cc2)cc1 (stereo not given)	n	n	n	n	n	n
CC1=CC2(C)C(C3C(C)=CC2(C)C(=O)C3(C)O)C(C)(O)C1=O (stereo not given)	x	x	x	x	x	n
COc1cc(NC(=O)c2ccccc2Cl)ccc1NC(=O)c1cccs1	n	46	n	n	105	n
CN1CCN(C(=O)C2=C[C@H](C3CCCCC3)C[C@H](OCc3ccc(CO)cc3)O2)CC1	n	n	n	n	n	n
CN(C)S(=O)(=O)c1ccc(C(=O)Nc2nnc(SCc3ccccc3)s2)cc1	n	n	n	n	n	n
c1cncc(Nc2nc(-c3cccs3)cs2)c1	n	63	n	n	103	n
COC(=O)Cn1nnc(-c2cccc(OC)c2)n1	n	22	n	n	65	n
CC(/C=C/C=C/c1ccccc1)=N/NC(=O)C(O)c1ccccc1 (stereo not given)	n	n	n	n	n	n
COc1cccc(CNc2ccc([N+](=O)[O-])cc2Cl)c1O	n	39	n	n	n	n
O=C(CC(C(=O)O)C1CCCO1)NCCc1ccc2c(c1)OCO2 (stereo not given)	n	n	n	u	n	n
O=C(NCCc1ccccc1)N1CCCC(CNS(=O)(=O)Cc2ccccc2)C1 (stereo not given)	n	14	n	n	n	n
CC(=O)/C=C(\C)N=Nc1c(O)[nH]c2ccccc12	n	32	n	n	56	n
COc1ccccc1NCC(=O)N/N=C/c1sccc1C	n	n	n	n	n	n
COc1ccccc1CN1CCN(Cc2nc(Cc3ccccc3)no2)CC1	n	n	n	n	n	n
CC(Cl)c1cc(-c2ncc(C(F)(F)F)cc2Cl)no1 (stereo not given)	n	22.5	n	n	83.6	n
O=C1CCC/C1=C/Nc1ccc2c(c1)OCO2	n	42.2	n	n	94.8	n
O=C(NC1CCS(=O)(=O)C1)c1ccc(Br)o1 (stereo not given)	n	n	n	n	n	n
SMILES	AmpC inh no detg	Cycloheximide cs	SARS PLpro yeast	AmpC inh detg	Shiga toxin inh	AMA1-RON2 inh
O=C(Nc1cccc(-c2nn[nH]n2)c1)c1ccc(Br)s1	n	23	n	n	n	n
COc1cccc2c(N/N=C/c3ccc(O)c(O)c3)cc(C)nc12	n	22	n	n	53	n
CCN1C(=O)CC(=O)N(CC)C1=S	x	x	x	x	x	n
COc1ccc(CNc2ncnc3c2[nH]c2ccccc23)cc1	n	n	n	n	n	n
Cc1cc(NC(=O)CCl)n(-c2nc3ccccc3s2)n1	n	n	n	n	n	n
Cc1ccc(C)c(N2CCN(CCCNC(=O)c3ccc4nc(N5CCC(C)CC5)sc4c3)CC2)c1	x	x	x	n	x	x
O=C(N/N=C\C=C\c1ccc(Br)cc1)c1ccc2c(c1)OCO2	n	9.9	n	45µM	23	n
COc1ccc(-n2ccc3ccccc32)cc1	n	25	n	n	n	n
Cc1c(C(=O)OC2CCCCC2)[nH]c2c1C(=O)CC(C)(C)C2	x	n	x	n	n	n
CC(C)OCCCNC(=O)c1sc(=S)n(C)c1N	n	n	n	n	n	n
COc1ccc(NC(=O)C(=O)N/N=C(\C)CC(=O)Nc2ccccn2)c(OC)c1	n	n	n	n	n	n
CC(=O)Nc1cccc(C(=O)N(CCc2ccccc2)Cc2ccccc2)c1	n	28.5	n	n	n	n
COc1cccc(NC(=O)CSC(N)=O)c1	n	n	n	u	35.7	n
O=C(/C=C/c1ccccc1)Nc1nc(-c2ccncc2)cs1	n	28	n	n	n	n
O=C1C(=O)N(c2ccccn2)C(c2ccc(Br)cc2)/C1=C(/O)c1ccc(Br)cc1 (stereo not given)	n	n	n	n	n	n
COC(=O)c1cc(NC(=O)c2c(-c3c(Cl)cccc3Cl)noc2C)ccc1N1CCOCC1	n	n	n	n	n	n
O=C(Nc1ccccc1)C1Cc2ccccc2CN1C(=O)c1ccco1 (stereo not given)	n	56.9	n	n	n	n
Cc1ccc(SCc2cc(=O)n3ccsc3n2)c(C)c1	n	21.3	n	n	n	x
CCCSc1nsc(SCCC)c1C#N	n	22	n	u	46	n
O=C(/C=C/c1ccc(O)c(O)c1)c1ccccc1O	n	41	n	n	72	n
CC1(C(=O)NS(=O)(=O)C2CC2)CCN(C(=O)c2cc3ccccc3s2)C1 (stereo not given)	x	x	x	x	x	n
O=C(O)c1ccc2nc(-c3cc4cccc(O)c4oc3=O)[nH]c2c1	n	x	n	u	x	x
O=C(/C=C/c1ccccc1Cl)Nc1ccccc1	n	37.4	n	n	60.5	n
CCOc1ccc(OCc2cccc(C(=O)N3CCOCC3)c2)cc1	n	101	n	u	127	n
O=C(Nc1c(C(=O)Nc2cccc(F)c2)oc2ccccc12)c1cc2ccccc2o1	x	x	x	n	x	x
SMILES	AmpC inh no detg	Cycloheximide cs	SARS PLpro yeast	AmpC inh detg	Shiga toxin inh	AMA1-RON2 inh
CCOC(=O)N1CC(C)N(CC(O)CN2CCOCC2)CC1C (stereo not given)	x	x	x	x	x	n
S=C(Nc1ccccc1)Nc1nccs1	n	29	n	n	99	n
Cc1cc(C)nc(Nc2nc(-c3ccccc3)cs2)n1	n	53	n	n	73	n
COc1cc(NC(=O)c2cc3ccccc3cc2OC)ccc1NC(=O)c1cccs1	n	n	n	n	n	n
COc1cccc(C2=NOC(C(=O)N3CCOCC3)C2)c1 (stereo not given)	n	63	n	n	141	n
O=C(CCn1nc(-c2ccccc2)c2ccccc2c1=O)Nc1ccccc1	x	x	x	n	x	x
Cc1ccc(CSC2=NCCN2S(=O)(=O)c2ccccc2)cc1	n	n	n	n	n	n

From PubChem BioAssay
